# The sample as a whole holds a higher share of hits than the screen did.
# PRC2 inh: inhibitors of human EZH2/PRC2 methyltransferase; Q15910; PRC2 H3K27 methylation, DELFIA TRF, 1 h; inhibition, % at 12.5 µM; 57,000 compounds, 0.35% hits; AID 651548;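 active means mean inhibition of replicates at least 50% and every single replicate also reaching 50%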;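 further: dimethyl H3K27 on biotinylated H3 21-44 peptide detected by antibody; plate controls were median neutral control wells for no effect and median positive control wells for full effect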
# Target sequence (Q15910 whole entry, looked up): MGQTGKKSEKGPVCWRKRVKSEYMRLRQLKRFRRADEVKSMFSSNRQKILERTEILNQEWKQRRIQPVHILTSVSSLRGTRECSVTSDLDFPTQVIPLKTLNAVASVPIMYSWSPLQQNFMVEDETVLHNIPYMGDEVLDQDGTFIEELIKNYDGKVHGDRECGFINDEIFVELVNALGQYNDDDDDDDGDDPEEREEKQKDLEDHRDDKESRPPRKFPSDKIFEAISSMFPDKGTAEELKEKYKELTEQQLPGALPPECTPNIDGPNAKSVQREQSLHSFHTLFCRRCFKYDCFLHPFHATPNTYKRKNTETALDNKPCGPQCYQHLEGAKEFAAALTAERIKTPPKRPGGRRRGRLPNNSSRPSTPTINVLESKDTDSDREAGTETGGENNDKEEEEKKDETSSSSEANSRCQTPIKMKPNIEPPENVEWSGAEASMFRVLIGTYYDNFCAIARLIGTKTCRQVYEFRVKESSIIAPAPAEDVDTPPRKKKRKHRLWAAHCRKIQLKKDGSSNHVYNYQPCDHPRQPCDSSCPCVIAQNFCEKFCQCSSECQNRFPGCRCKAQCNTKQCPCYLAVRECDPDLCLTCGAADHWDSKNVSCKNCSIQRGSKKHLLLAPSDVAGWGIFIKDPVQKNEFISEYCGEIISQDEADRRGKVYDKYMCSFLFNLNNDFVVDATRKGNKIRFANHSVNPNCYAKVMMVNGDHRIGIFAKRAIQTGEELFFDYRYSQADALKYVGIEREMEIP
# Starred values were filed as active, the others as inactive.
SMILES,PRC2 inh
COc1ccc([Si](C)(C)[C@@H]2[C@@H](CCO)O[C@]3(C(=O)N(Cc4ccc(NC(C)=O)cc4)c4ccccc43)[C@H]2C)cc1,20
CCOc1ccc(NC(=S)Nc2sc3c(c2C(=O)OC)CCC3)c([N+](=O)[O-])c1,39
CCCCCCCC/C=C/CCCCCCCC(=O)NCCc1ccc(O)c(O)c1,68*
COC(=O)COc1ccc(NC(=O)c2ccc(OC)c([N+](=O)[O-])c2)cc1,1
COc1ccc(C#Cc2ccc3c(c2)[C@]2(C(=O)N3)[C@H](c3ccccc3OCCO)N3[C@H](c4ccccc4)[C@H](c4ccccc4)OC(=O)[C@H]3[C@@H]2C(=O)O)cc1,59*
Cc1ccc(S(=O)(=O)N2C(=O)CCC2C(=O)Nc2ccccc2-c2ccccc2)cc1 (stereo unspecified),-16
COc1cccc(-c2nc(SCC(=O)Nc3cccc(C(F)(F)F)c3)[nH]c(=O)c2C#N)c1,68*
O=C(O)CCCCCCC(=O)Nc1ccc(C2CC(CSc3nc(-c4ccccc4)c(-c4ccccc4)o3)OC(c3ccccc3)O2)cc1 (stereo unspecified),92*
O=c1c(-c2ccc(O)cc2)coc2cc(OC3OC(CO)C(O)C(O)C3O)cc(O)c12 (stereo unspecified),9
COC(=O)c1ccc(C2C(Oc3ccc(OC)cc3)C(=O)N2Cc2ccc(F)cc2)cc1 (stereo unspecified),51*
COc1ccc(-c2oc(NC(=O)Cc3ccc(OC)c(OC)c3)c(C#N)c2-c2ccc(OC)cc2)cc1,-2
O=C(NC1CC1)C1=C[C@H](c2csc3ccccc23)C[C@H](OCc2ccc(CO)cc2)O1,4
O=C1C[C@H](c2ccc(O)cc2)Oc2c1c(O)cc(O)c2[C@@H]1C(=O)c2c(O)cc(O)cc2O[C@H]1c1ccc(O)cc1,21
C[C@@H]1CN([C@H](C)CO)S(=O)(=O)c2ccc(C#CC3CC3)cc2O[C@H]1CN(C)Cc1cccc(F)c1,19
COc1ccc(C)cc1NC(=O)CN1C(=O)c2cccc3cccc1c23,-8
O=C(NO)c1ccc(C(=O)N/N=C/c2cccc(O)c2O)cc1,76*
COc1ccc([Si](C)(C)[C@H]2[C@H](CCn3cc([C@H](O)c4ccccc4)nn3)O[C@@]3(C(=O)N(C)c4c(Br)cc(C)cc43)[C@@H]2C)cc1,17
N#Cc1c(-c2ccco2)nc(SCC(=O)Nc2ccc(I)cc2)[nH]c1=O,54*
O=C(Nc1ccccc1C(=O)O)c1cccc(S(=O)(=O)Nc2ccccc2)c1,-12
COC(=O)C1=CO[C@@H](O[C@@H]2O[C@H](CO)[C@@H](O)[C@H](O)[C@H]2O)[C@@H]2[C@@](C)(O)[C@@H](OC(=O)/C=C/c3ccc(OC)c(O)c3)C[C@]12O,52*
Cc1cc(C)nc(SCC(=O)Nc2cc([N+](=O)[O-])ccc2C)n1,-1
Cn1c(SCC(=O)Nc2ccccc2C(=O)Nc2ccccc2)nc2ccccc2c1=O,-15
O=C(CSc1nnc2ccccn12)Nc1c(Cl)cc(Cl)cc1Cl,-9
CCn1c(SCC(=O)Nc2ccc(F)c(Cl)c2)nnc1-c1cccc(C)c1,1
O=C(CCCCCCC(=O)Nc1ccccc1O)N/N=C/c1cc(Br)c(O)c(Br)c1,24
SMILES,PRC2 inh
CCOc1ccccc1OCC(=O)Nc1cc(Cl)ccc1OC,40
CNC(=O)CN(c1cc(Cl)c(Cl)cc1Cl)S(C)(=O)=O,-5
O=C(Nc1ccc(OCc2nc3ccccc3s2)cc1)c1cccc(I)c1,20
COC(=O)C1=CO[C@@H](O[C@@H]2O[C@H](CO)[C@@H](O)[C@H](O)[C@H]2O)C2C1CCC2(C)O (stereo partly specified),18
CC1(CO)C=Cc2c(cc(O)c3c(=O)c(-c4ccc(O)cc4)coc23)O1 (stereo unspecified),65*
COC(=O)C(CC#Cc1ccc2c(c1)[C@]1(C(=O)N2)[C@H](C(=O)O)[C@H]2C(=O)O[C@H](c3ccccc3)[C@H](c3ccccc3)N2[C@@H]1c1ccc(OCCO)cc1)C(=O)OC,40
O=C(NO)c1ccc(C(=O)N/N=C/c2ccc(O)cc2)cc1,4
C=CCNC(=O)[C@H]1[C@@H]2C(=O)O[C@@H](c3ccccc3)[C@@H](c3ccccc3)N2[C@@H](c2ccccc2OCCO)[C@]12C(=O)N(C(=O)OCCOC)c1ccc(C#CC3=CCCCC3)cc12,-13
Cc1cc(N(CC(=O)Nc2cc(C(F)(F)F)ccc2Cl)S(C)(=O)=O)ccc1Br,22
O=C(NCc1ccco1)c1cc(-c2cccnc2)nc2ccc(Br)cc12,-9
Oc1c(C(Nc2ccccn2)c2cccc(F)c2)cc(Cl)c2cccnc12 (stereo unspecified),-32
Cc1cccc(N(CC(=O)Nc2ccc(Cl)cc2)S(C)(=O)=O)c1C,-15
COc1ccc(/C=C/C(=O)O[C@H]2[C@H](OC3C4O[C@]4(CO)[C@H]4C(O[C@@H]5O[C@H](CO)[C@@H](O)[C@H](O)[C@H]5O)OC=C[C@@H]34)O[C@@H](C)[C@H](O)[C@H]2O)cc1 (stereo partly specified),8
CC(C)=CCN[C@H](CO)c1ccccc1,2
CCC(Sc1nnc2sc3ccccc3n12)C(=O)O (stereo unspecified),-20
O=C(CSc1nnc(-c2ccc(Cl)cc2)n1-c1ccccc1)Nc1ccccc1C(F)(F)F,4
O=C(CCCCC(=O)N/N=C/c1ccc(-c2cccc(Cl)c2)o1)NO,-1
Cn1nc(-c2ccc(NCCN3CCOCC3)c([N+](=O)[O-])c2)c2ccccc2c1=O,-8
O=C(CCCCC(=O)N/N=C/c1cccnc1)NO,-27
COc1c(OC)c(O)c2c(=O)cc(-c3ccc(O)cc3)oc2c1OC,3
COc1cccc(C(=O)OCc2nc3ccccc3s2)c1,53*
CCc1ccc(CCC(=O)Nc2ccc(Cl)cc2Cl)o1,10
CCc1ccccc1OCC(=O)Nc1ccc(C)cc1[N+](=O)[O-],20
COCCNC(=O)c1ccccc1NC(=O)Nc1ccc(Cl)cc1,-8
O=C(Nc1cccc2ccccc12)OCCn1ncc2ccccc2c1=O,-7
SMILES,PRC2 inh
O=C(NO)c1cccc(C(=O)N/N=C/c2cc(Br)cc(Br)c2O)c1,-27
CC1(C)CC[C@]2(C(=O)O[C@@H]3O[C@H](CO)[C@@H](O)[C@H](O)[C@H]3O)CC[C@]3(C)C(=CCC4[C@@]5(C)CC[C@H](O[C@@H]6O[C@H](C(=O)O)[C@@H](O)[C@H](O)[C@H]6O)[C@@](C)(CO)C5CC[C@]43C)C2C1 (stereo partly specified),3
O=C(Nc1ccc(I)cc1C(=O)NCc1cccnc1)c1ccco1,-9
COC(=O)C1=COC(O[C@@H]2O[C@H](CO)[C@@H](O)[C@H](O)[C@H]2O)[C@@H]2[C@@H](C)[C@@H](OC(=O)/C=C/c3ccc(O)c(O)c3)[C@@H](O)[C@H]12 (stereo partly specified),4
O=C(CSc1nc2ccccc2[nH]1)Nc1ccc(I)cc1,18
CC(C)(c1ccc(NS(=O)(=O)C(F)(F)F)cc1)c1ccc(C(C)(C)c2cccc(NS(=O)(=O)C(F)(F)F)c2)cc1,52*
COC(=O)CCCCCCC(=O)N/N=C/c1ccccc1,22
C[C@@H]1CN([C@H](C)CO)S(=O)(=O)c2ccc(-c3ccccc3)cc2O[C@H]1CN(C)Cc1cccc(F)c1,55*
Cc1nnc(SCc2cc(=O)[nH]c(Nc3nc(C)c4cccc(C)c4n3)n2)s1,5
COc1ccccc1NC(=O)Cn1nc([N+](=O)[O-])c(Br)c1C,-33
O=C1O[C@H](c2ccccc2)[C@H](c2ccccc2)N2[C@H]1[C@@H](C(=O)O)[C@]1(C(=O)Nc3ccc(C#CCCO)cc31)[C@H]2c1ccccc1OCCO,23
COc1cc(/C=C/c2cc(O)cc(O[C@@H]3O[C@H](CO)[C@@H](O)[C@H](O)[C@H]3O)c2)ccc1O[C@@H]1O[C@H](CO)[C@@H](O)[C@H](O)[C@H]1O,28
CC1(C)[C@H]2CC=C(/C=N\NC(=O)CCCCCC(=O)Nc3ccccc3O)[C@@H]1C2,6
Cc1cccc(NC(=O)CN(C)S(=O)(=O)c2ccc3ccccc3c2)c1C,-9
Cc1cc2c(cc1O[C@@H]1O[C@H](CO[C@@H]3OC[C@@H](O)[C@H](O)[C@H]3O)[C@@H](O)[C@H](O)[C@H]1O)C(=O)c1ccccc1C2=O,-6
C[C@@H]1CC[C@@]23CCC4(C)[C@@](C=CC5[C@@]6(C)CC[C@H](O)C(C)(C)C6CC[C@]54C)(OC2=O)C3[C@H]1C (stereo partly specified),3
Cc1cc(C)nc(NS(=O)(=O)c2ccc(NC(=O)c3ccc(C(=O)c4ccccc4)cc3)cc2)n1,7
CCOc1cccc(NC(=O)C2CC(=O)N(/N=C(\C)c3ccc(Br)s3)C(=N)S2)c1 (stereo unspecified),92*
C[C@@H]1CN([C@H](C)CO)C(=O)c2cc(C#Cc3ccncc3)cnc2O[C@H]1CN(C)CC1CCOCC1,100*
O=C(CC(Sc1ccc(Cl)cc1)c1ccc(Cl)cc1)C1CC1 (stereo unspecified),53*

# From PubChem BioAssay
